High-throughput results from PubChem BioAssay.
UDG counterscr = blocks uracil-DNA glycosylase in AID counter-screen; FRET deamination/UDG coupled assay, UDG read, 4 h; Potency, µM (highest dose often 115 µM), without a hit: top-dose activity change, negative = inhibition, usual class: inhibitors; hit rate 0.14% among 91,000; AID 1347430; also: nearly all actives have a fitted effect of over 65% in size
AID inh = activation induced cytidine deaminase inhibition | Q9GZX7 | AID deamination FRET fluorescence, UDG-coupled, 4 h | hit rate 0.32% among 91,000 | Potency, µM (top dose mostly 115 µM), actives largely listed as inhibitors | AID 1347428; also: nearly all actives have a fitted effect of over 25% in size
Target sequence (Q9GZX7 whole entry, looked up): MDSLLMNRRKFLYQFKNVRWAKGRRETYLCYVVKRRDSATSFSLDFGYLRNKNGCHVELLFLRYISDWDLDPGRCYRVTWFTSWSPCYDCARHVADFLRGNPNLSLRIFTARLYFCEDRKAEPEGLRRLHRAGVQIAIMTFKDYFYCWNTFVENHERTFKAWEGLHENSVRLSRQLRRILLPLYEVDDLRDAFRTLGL
Starred values were filed as active, the others as inactive; i = inactive; ? = inconclusive; [ ] = remark or other dose. This is a sample that favours compounds with a hit; in the whole collection about 0.4% have one here. Calls follow the shape of the dose curve; as a rule, active = well fitted curve in the direction sought with a large enough effect; inconclusive = small, poorly fitted or top-dose-only effect, or another doubt; inactive = no such curve, though single readings can be large; an effect the other way counts as inactive or inconclusive. % is scaled to controls: 0 for no effect and ±100 for the full control effect; potency is read from the fitted curve at half-maximal effect.

SMILES	UDG counterscr	AID inh
Cc1ccc(/C=C/C(=O)c2c(C)nc3ccc(Br)cc3c2-c2ccccc2)o1	-9%	i
Cn1nc(C(=O)OCC(=O)NCc2ccco2)c2ccccc2c1=O	-4%	i
O=C(NC1CCOC1=O)C1CCCCC1 (configuration not stated)	-7%	i
Cc1cc(/C=C/C(=O)c2ccccc2F)cc(C)c1O	-8%	i
Cc1cccc(-n2c(SCc3nc(-c4ccccc4C)no3)nnc2-c2ccccc2)c1	3%	i
CCCC(=O)Nc1ccc(Cl)c(-c2nc3ccccc3o2)c1	6%	i
O=C(CN1CCN(CC(=O)N2CCC(Cc3ccccc3)CC2)CC1)Nc1ccccc1Cl	-4%	i
COc1ccc(Cl)cc1NC(=O)CSC1=Nc2ccccc2C2=NC(CC(=O)NC3CCCCC3)C(=O)N12 (configuration not stated)	11%	32µM*
CCCCOc1ccc(CN2C(=O)C(=O)c3cc(C)ccc32)cc1OC	38%	?
C(=Nc1ccccc1)c1ccccc1OCc1ccccc1	-6%	i
CCc1ccc(-n2c(Cc3ccccc3)nnc2SCc2nc(-c3cccs3)no2)cc1	?	40µM*
Oc1ccc(NCc2ccccc2OCc2ccccc2F)cc1	-8%	20µM*
CCc1ccc(C(=O)Nc2sc(C)c(C)c2C#N)cc1	-7%	i
CCOc1ccc(C(=O)c2cn(CC(=O)Nc3ccc4c(c3)OCO4)c3ccc(OCC)cc3c2=O)cc1	4%	i
CN(C)c1ccc(C(=O)NCc2ccc3c(c2)CCN3C(=O)c2ccccc2)cc1	79µM*	i
COc1ccc2c(c1)Cc1sc(NC(=O)c3cccc(F)c3)nc1-2	-10%	?
COc1ccc(C2CC(=O)Nc3nc(N)sc32)cc1OCc1ccccc1Cl (configuration not stated)	-6%	40µM*
CCOc1ccc(-n2c(Cc3ccccc3)nnc2SCc2nc(-c3ccccc3OC)no2)cc1	-19%	?
Cc1cccc(CN2CCC(CNc3ncnc4onc(-c5ccc(Cl)cc5)c34)CC2)c1	-22%	20µM*
CCCCCOc1ccccc1CN1C(=O)C(=O)c2cc(C)ccc21	-20%	28µM*
CCCCCCCOC(=O)c1c(C)oc2ccc(NS(=O)(=O)c3cccs3)cc12	-10%	i
CN(C(=O)c1nc(-c2cccc(F)c2)n2c1CCCCC2)c1ccccc1F	-2%	i
CC(=O)O[C@H]1C[C@@H]2CC[C@@H]3[C@H](CC[C@@]4(C)[C@H]3C[C@H]([N+]3(C)CCCCC3)[C@@H]4OC(C)=O)[C@@]2(C)C[C@@H]1[N+]1(C)CCCCC1	-8%	22µM*
COC(=O)c1cccc(S(=O)(=O)Oc2ccc3ccc(=O)oc3c2)c1	15%	i
CCCCc1noc(CN2CCC(c3nc4cc(Cl)ccc4o3)CC2)n1	-11%	i
SMILES	UDG counterscr	AID inh
Cc1cc2oc(C(=O)NCC(c3cccs3)N3CCCC3)cc(=O)c2cc1Cl (configuration not stated)	-1%	i
Cc1oc(-c2ccccc2Cl)nc1CS(=O)(=O)CC(=O)NC(C)c1ccccc1 (configuration not stated)	-15%	?
Cc1ccc(C)c(-c2ccc(=O)n(Cc3ccc(F)cc3Cl)n2)c1	?	32µM*
Cc1cccc(CNC(C(=O)O)C(C)C)c1 (configuration not stated)	6%	i
CCc1ccc(CSc2nc(-c3ccccc3F)nc3c2Cc2c(CO)cnc(C)c2O3)cc1	-2%	i
COc1cc(/C=C(/C#N)c2ccc(C(F)(F)F)cn2)cc(OC)c1	-4%	i
CC(=O)NC(CC(=O)N(CC(F)(F)F)C1CC1)c1cccs1 (configuration not stated)	-2%	i
CC(C)c1ccc(S(=O)(=O)c2nnn3c2nc(N2CCN(C)CC2)c2sccc23)cc1	19%	18µM*
O=C(C1CC1)N(Cc1ccc2c(c1)CN(S(=O)(=O)c1cc(F)cc(F)c1)CCO2)c1ccccc1	-4%	i
Cc1cccc(NC(=O)Cn2c(=O)oc3cc(S(=O)(=O)N4CCCCCC4)ccc32)c1	-12%	i
CCn1cc(S(=O)(=O)c2ccc(C)cc2C)c(=O)c2cc(F)c(N3CCCC3)cc21	?	22µM*
CCc1cccc(NC(=O)C2CCN(S(=O)(=O)c3cccc(-c4noc(C)n4)c3)CC2)c1	79µM*	i
CCOC(=O)c1c(-c2ccc(OC)cc2)oc2ccc(OCc3ccc(F)cc3F)cc12	-5%[57.5 µM]	i
Fc1ccc(NCc2ccccc2F)cc1	3%	i
CC(C)(C)c1ccc(C(=O)NCC(c2cccs2)S(=O)(=O)c2cccs2)cc1 (configuration not stated)	-4%	?
CC(=O)N1CCc2c(sc3c2c(=O)n(Cc2ccccc2)c(=O)n3Cc2cccc(Cl)c2)C1	?	32µM*
COc1ccc(OC)c(-c2noc(CSc3nnc(-c4ccccc4)n3-c3ccccc3)n2)c1	5%	i
Cc1nnc(SCc2nc(-c3ccc(Cl)cc3)no2)n1-c1ccc(F)cc1	79µM*	?
NNc1ccc(S(=O)(=O)c2ccc(NN)cc2)cc1	-17%	i
Cc1nc2nc(N(Cc3ccccc3)C(=O)c3ccco3)[nH]n2c(=O)c1Cc1ccccc1Cl	0%	?
O=C(Nc1cccc(C(=O)Nc2ccc(S(=O)(=O)O)c3cc(S(=O)(=O)O)cc(S(=O)(=O)O)c23)c1)Nc1cccc(C(=O)Nc2ccc(S(=O)(=O)O)c3cc(S(=O)(=O)O)cc(S(=O)(=O)O)c23)c1	-8%	50µM*
CCc1ccc(S(=O)(=O)c2nnn3c2nc(N2CCC(C(N)=O)CC2)c2cc(Cl)ccc23)cc1	-14%	25µM*
Nc1c(S(=O)(=O)O)cc(Nc2ccc(Nc3nc(Cl)nc(Nc4ccc(S(=O)(=O)O)cc4)n3)c(S(=O)(=O)O)c2)c2c1C(=O)c1ccccc1C2=O	-19%	22µM*
CCN(CC)CCCNC(=O)c1oc2c(c1C)-c1nn(Cc3ccc(Cl)cc3)cc1CC2	-12%[57.5 µM]	i
O=C(O)c1ccc(/C=C/c2ccc3ccccc3n2)cc1	-1%	i
SMILES	UDG counterscr	AID inh
O=C(C1CC1)N(Cc1ccc2c(c1)CN(S(=O)(=O)c1cc(F)ccc1F)CCO2)c1ccccc1	89µM*	i
COc1cccc(CNC(=O)N2CCN(Cc3ccc(Cl)s3)CC2)c1	-12%	i
N#Cc1ccc(OCCN2CCCc3ccccc32)cc1	1%	i
Cc1oc(-c2ccc(Cl)cc2)nc1CS(=O)CC(=O)N1CCN(c2cccc(C(F)(F)F)c2)CC1 (configuration not stated)	-11%[57.5 µM]	?
CCOc1ccc(-c2noc(CSc3nnc(-c4ccccc4)n3-c3ccccc3)n2)cc1	-1%	i
Cc1ccccc1/C=C(\C#N)c1nc2ccccc2[nH]1	-1%	i
CCCCC1CCC(C(=O)Nc2ccc(OC)c3ncccc23)CC1 (configuration not stated)	-5%	i
CCC(C)Cn1c(/C=C/c2ccccc2)nc2ccccc21 (configuration not stated)	79µM*	?
Oc1ccc(NCc2ccccc2OCc2ccccc2Cl)cc1	-18%	32µM*
CCOC(=O)C1=C(C)NC(=O)NC1c1cn(-c2ccccc2)nc1-c1ccc(OC(C)C)cc1 (configuration not stated)	-4%	28µM*
CN(Cc1ccc2c(c1)OCO2)C(=O)c1nn(-c2ccccc2)c(=O)c2ccccc12	6%	i
COc1ccc(S(=O)(=O)N2CCn3cccc3C2c2ccc(C)cc2)cc1C (configuration not stated)	79µM*	i
COc1ccccc1-c1csc(N2N=C(C)CC2c2cc(OC)c(OC)c(OC)c2)n1 (configuration not stated)	0%	i
COc1cccc(/C=C(\C#N)c2nc3ccccc3c(=O)[nH]2)c1OC	0%	i
CC1CCCN(c2nc(-c3ccccn3)nc3ccccc23)C1 (configuration not stated)	-13%	i
